Screening results as filed in PubChem.
FXIa mix inh: factor XIa (human) inhibition, mixture screen; hit rate 0.19% among 62,000; inhibition, % at 5 µM; P03951; purified FXIa, fluorogenic substrate, pooled mixtures;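 also: each value is inhibition by a whole ten-compound pool holding the compound; 0% = enzyme with no mixture and 100% = wells lacking enzyme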
M1 agonist: M1 muscarinic receptor agonism | CHO-M1 cells, Fluo-4 calcium fluorescence, agonist mode; active compounds read high | B-score at 10 µM | hit rate 3% among 64,000 | AID 626;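 active = fluorescence rise, raw or as B-score row- and column-corrected plate score, outside the 99.7% band of its plate's samples, either direction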
M1 antagonist: blocks the rat M1 muscarinic receptor response to acetylcholine; P08482; CHO-M1 cells, Fluo-4 calcium, ACh EC80 antagonist mode; active compounds read low; B-score at 10 µM; hit rate 3.4% among 64,000; AID 628;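 active = calcium fluorescence response, raw or row-and-column corrected B-score, differing from the plate sample mean either way at a set confidence level, mostly lower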
D1 allo mod: D1 dopamine receptor (human) allosteric modulation; B-score at 10 µM; hit rate 5.9% among 58,000; HEK293 D1, CRE-luciferase, dopamine EC30 potentiation; actives deviate in either direction; P21728;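 active = luminescence count or its row- and column-corrected plate score outside the 99.7% band of the plate's sample wells, on either side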
Target sequence (P21728 whole entry, looked up): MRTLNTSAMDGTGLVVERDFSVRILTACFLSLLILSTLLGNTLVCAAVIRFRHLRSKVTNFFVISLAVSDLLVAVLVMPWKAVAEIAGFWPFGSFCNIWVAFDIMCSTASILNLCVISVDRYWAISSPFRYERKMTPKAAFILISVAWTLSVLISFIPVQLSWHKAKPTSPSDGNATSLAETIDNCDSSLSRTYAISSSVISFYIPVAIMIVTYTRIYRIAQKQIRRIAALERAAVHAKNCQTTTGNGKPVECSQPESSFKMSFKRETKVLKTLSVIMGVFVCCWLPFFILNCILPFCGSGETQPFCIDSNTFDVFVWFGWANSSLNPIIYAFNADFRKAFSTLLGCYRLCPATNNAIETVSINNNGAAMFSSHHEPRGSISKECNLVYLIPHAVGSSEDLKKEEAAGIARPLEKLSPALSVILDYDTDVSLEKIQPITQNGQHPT
hDAT+cocaine: human DAT dopamine uptake with cocaine, either direction | Q01959 | LLC-PK1 hDAT cells, [14C]-dopamine uptake with cocaine IC80; actives deviate in either direction | B-score at 10 µM | hit rate 1.3% among 110,000;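 active = Z score or B-score, a plate-position-corrected score, falls beyond the plate's 99.7% confidence bounds, in either direction; inactive = both scores lie inside the 99.7% bounds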;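 also: scored against the spread of the other compound wells on the same plate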
FXIIa inh mix: factor XIIa (human) inhibition, mixture screen; inhibition, % at 5 µM; P00748; hit rate 0.2% among 62,000; AID 684; purified FXIIa, fluorogenic substrate, pooled mixtures;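 also: 0% = enzyme without compound and 100% = no enzyme blank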
D1 PAM confirm: confirmation of human D1 dopamine receptor allosteric modulators. shares compounds with D1 allo mod. HEK293 D1 CRE-luciferase, dopamine EC30 potentiation; active compounds read high. luminescence at 10 µM. hit rate 88% among 2,200;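 active = luminescence in either of two replicates above the same-plate mean plus 3 SD of the low-dose dopamine control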
D1 ag no DA: activates D1 CRE-luciferase signal without dopamine present; hit rate 0.8% among 1,900; shares compounds with D1 allo mod; HEK293 D1 CRE-luciferase, luminescence, no dopamine; active compounds read high; luminescence at 10 µM; in the data active = luminescence above about 3900
Isoprot counter: isoproterenol response counter-screen activity for D1 modulators; shares compounds with D1 allo mod; HEK293 D1 CRE-luciferase, isoproterenol EC30 counter-screen; calls only at 10 µM; hit rate 63% among 2,200;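 active = luminescence in either replicate above plate mean of wells with a partly effective reference agonist dose plus 3 SD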;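 also: isoproterenol raises cAMP through native beta-adrenoceptor Gs so signal bypasses D1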
* = called active by the depositor; i = inactive; / = not tested or not shown; + = active, no number. An excerpt weighted towards active compounds, which were near 7.4% of everything screened. Rule as the data show it, unless noted: active = inhibition above about 20% (passing the limit was not always enough); inactive = the rest.

SMILES	FXIa mix inh	M1 agonist	M1 antagonist	D1 allo mod	hDAT+cocaine	FXIIa inh mix	D1 PAM confirm	D1 ag no DA	Isoprot counter
CCn1c(CSc2nnc(C)n2-c2ccccc2)nc2cc(S(=O)(=O)N(C)C)ccc21	-2	0.67	0.5	1.8*	-0.65	7	5780	1620	i
CCCn1nc(NC(=O)C2CCCO2)c2cc3cc(C)ccc3nc21 (configuration not stated)	/	/	/	/	0.45	/	/	/	/
COc1ccc(-c2cc(C(F)(F)F)n3nc(C)cc3n2)cc1	3	-0.015	0.11	12*	-0.96	-17	9368*	1632	+
COc1cccc(Nc2ncccc2C(=O)Nc2ccccc2)c1	/	/	/	/	1.7	/	/	/	/
Nc1nc2n(n1)C(c1cccc(Br)c1)CC(c1ccc(F)cc1)N2 (configuration not stated)	2	-0.93	-0.31	14*	-0.38	-2	13072*	1584	+
CCOc1ncccc1C(=O)OCC(=O)NCCc1ccc(OC)cc1	6	0.83	0.41	0.02	2.6	4	/	/	/
COC(=O)c1ccc(CSc2nc3c(cnn3-c3ccc(F)cc3)c(=O)[nH]2)o1	7	-0.21	-0.14	5.3*	0.44	3	9428*	1608	i
O=C(c1nc2nc(-c3ccc(Cl)cc3)cc(C(F)(F)F)n2n1)N1CCOCC1	3	1.3	0.51	2.9*	0.12	3	8024*	1772	+
CCN=C1SC(CC(=O)NC2CCCCC2)C(=O)N1CC (configuration not stated)	8	0.21	0.13	0.049	-1.1	-2	/	/	/
Cc1ccnc(SCCn2c(N3CCN(C)CC3)nc3c2c(=O)[nH]c(=O)n3C)n1	2	0.69	1.3	0.89	/	-19	/	/	/
COc1ccc(CC(=O)Nc2nc(C)cs2)cc1OC	7	-1.3	0.7	3.9*	0.092	2	12824*	1648	+
CCOc1nc(OCC)nc(N2CCC(C)CC2)n1	-1	-0.81	0.3	27*	0.51	-5	26964*	1528	+
CCOc1cc(CNCc2ccncc2)cc(Br)c1OCc1ccccc1F	/	/	/	/	2.1	/	/	/	/
c1ccc(Nc2nc3ccccc3n3cnnc23)cc1	7	0.11	-0.14	4.2*	0.017	1	15712*	1616	i
Fc1ccc(NCc2cccnc2)cc1	10	1.2	0.17	0.56	-0.85	8	/	/	/
COC(=O)c1ccc(CSc2nc3ccccc3c(=O)n2Cc2ccco2)o1	8	0.00064	-0.22	6.5*	-0.083	-5	9240*	1456	+
Cc1ccc(C)n1-n1c(C)nc2scc(-c3ccccc3)c2c1=O	/	/	/	/	-0.08	/	/	/	/
Cc1cc2nc(-c3ccco3)cc(C(F)(F)F)n2n1	5	0.13	-0.28	32*	-0.012	-23	22332*	/	+
C[C@@H](C(=O)Nc1ccc2ccccc2c1)[C@@H]1C[C@@]1(C)[C@@H](N)c1ccccc1	/	/	/	/	-0.39	/	/	/	/
CCOc1cc(C2NC(=O)NC(O)(C(F)(F)F)C2C(=O)c2ccccc2)ccc1OC (configuration not stated)	-3	1.4	0.64	/	-0.98	-4	/	/	/
COC(=O)C1=C(C)Nc2ccc(C)cc2S1	9	0.64	0.14	8.7*	0.4	10	11576*	1468	+
CCOC(=O)c1nc(Nc2ccccc2)c2ccccc2n1	/	/	/	/	-0.0073	/	/	/	/
COc1ccc(OC)c(NC(=O)CNC(=O)Cn2ccc3ccccc3c2=O)c1	8	-0.11	0.86	0.011	0.45	-12	/	/	/
CCC(C)n1c(-c2cccs2)nc2nc3ccccc3nc21 (configuration not stated)	-7	0.039	0.0012	10*	-0.45	0	15740*	1736	+
O=C(Nc1nnc(-c2ccc(Cl)cc2)o1)C1CCCCC1	1	0.49	0.31	-0.52	-0.19	-11	/	/	/
SMILES	FXIa mix inh	M1 agonist	M1 antagonist	D1 allo mod	hDAT+cocaine	FXIIa inh mix	D1 PAM confirm	D1 ag no DA	Isoprot counter
COc1ccc(-c2nn3cnnc3s2)cc1OC	10	-0.23	0.48	13*	-0.78	-4	16540*	1640	+
CCCCOC(=O)C1=C(C)Nc2ncnn2C1c1cc(OC)ccc1OC (configuration not stated)	3	-0.21	-1	0.13	1.7	-17	/	/	/
CC1CCc2nn(CC(=O)NCCN3CCOCC3)cc2C1 (configuration not stated)	6	0.073	0.44	-1.1	-0.048	0	/	/	/
Cn1nnc(C(O)CNCc2cccs2)n1 (configuration not stated)	5	-0.034	0.67	0.11	-0.0057	0	/	/	/
COc1c(Cl)cc(Cl)cc1C(=O)Nc1ccccc1N1CCN(C(C)=O)CC1	3	-0.9	0.25	-0.34	/	9	/	/	/
COc1ccc(NC(=O)c2ccc(NS(=O)(=O)c3c(C)noc3C)cc2)cc1OC	10	0.027	-0.31	8.8*	-0.0083	5	5712*	1524	i
CCNC(=O)c1c(O)c2ccccc2[nH]c1=O	5	-0.049	-0.47	11*	-0.93	-2	15428*	/	+
COc1ccc(S(=O)(=O)Nc2ccc3c(c2)OCO3)cc1OC	11	0.37	0.37	3.1*	-1.1	3	9304*	1612	i
COC(=O)c1c(-c2ccccc2)csc1NC(=O)c1ccco1	5	-0.44	0.61	4.9*	-0.093	-12	6288*	1440	i
COc1ccc2nc3oc(C(=O)N4CCN(c5cccc(Cl)c5)CC4)cc3cc2c1	4	0.89	-0.34	3.6*	0.025	1	5456	1484	i
C/C(Cl)=C/Cn1c(SCc2ccc(Cl)cc2)nc2c1c(=O)[nH]c(=O)n2C	3	-0.47	-0.45	8.8*	0.62	5	10156*	1472	+
N#Cc1nc(N2CCOCC2)nc(N2CCOCC2)n1	8	0.05	-0.24	5.1*	0.31	-17	12340*	1704	+
CCOc1ccccc1NC(=O)C(CC(C)C)NC(=O)C1CCC(C)CC1 (configuration not stated)	/	/	/	/	-0.86	/	/	/	/
CCS(=O)(=O)Nc1ccc(Cc2ccc(NS(=O)(=O)CC)cc2)cc1	/	/	/	/	0.041	/	/	/	/
Cc1nc2sc(C(c3ccccc3)N3CCN(c4ccccc4F)CC3)c(O)n2n1 (configuration not stated)	-5	0.58	-2	-0.66	-0.63	8	/	/	/
COc1ccc(-c2csc(NC(C)=O)n2)cc1OC	0	0.5	0.049	6.1*	0.018	1	10116*	1664	+
O=C(Cn1cccc1C(=O)c1ccccc1)NCc1ccc2c(c1)OCO2	0	-0.64	-0.11	1.2	0.67	4	/	/	/
COc1ccc(CNc2nn[nH]n2)cc1OC	/	/	/	/	-0.55	/	/	/	/
